# According to PubChem BioAssay:
# Several values for one entry are separate records, joined by “and”; a condition that tells them apart may be missing. Equal entries are not always repeated. Results filed as inconclusive are left out. For some of these results: Results with a measured potency or affinity are listed apart. Activity calls are given as the source filed them. Unless noted, how the calls were made is not given here.
# Legend:
# [1] = molecular target: 6-phosphogluconate dehydrogenase, decarboxylating (Homo sapiens) (UniProt P52209); test: 6PGD enzyme inhibitors, primary screen, biochemical, human, recombinant enzyme, NADPH absorbance (AID 1159550;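 active means at least 20% inhibition of 6-phosphogluconate dehydrogenase activity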); conditions: recombinant 6PGD, NADPH absorbance 341 nm; at 10 µM; stronger effect = higher value
# [2] = molecular target: NAD(+) hydrolase SARM1 (Homo sapiens) (UniProt Q6SZW1); test: SARM1 TIR NADase inhibitors, cell lysate, NAD-Glo luminescence (AID 1508614;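 active means compound whose remaining NAD level is above about 45 nM, limit read from the data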); conditions: SAM-TIR HEK293T lysate NADase, at 1 µM, stronger effect = higher value
# [3] = molecular target: Mitogen-activated protein kinase 7 (Homo sapiens) (UniProt Q13164); test: ERK5 transactivation activators in reporter cells, primary screen, cell-based, HTS (AID 1508626;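 active means luciferase signal above three times the same-plate solvent-only control wells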;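 further: luciferase driven by Gal4-ERK5 fusion binding five Gal4 sites before minimal TATA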); conditions: HeLa Gal4-ERK5 transactivation, 18 h, at 5 µM, stronger effect = higher value
# [4] = molecular target: ATP-dependent translocase ABCB1 (Homo sapiens) (UniProt P08183); test: MDR1 (ABCB1) efflux transporter inhibition, cell-based (AID 377; in the data active means fluorescence slope change above about 50%); conditions: MDR1-expressing cells, fluorescent substrate accumulation slope; stronger effect = higher value; concentration not given here
# [5] = hESC survival regulators, cell-based (AID 493140); conditions: human embryonic stem cell survival screen; stronger effect = higher value;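 further: cells exposed to compounds for four days before counting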
# [6] = liver-stage malaria parasite growth inhibition, primary screen, cell-based, HepG2, luciferase luminescence, HepG2 viability (AID 624349; in the data active means parasite load remaining mostly below about 12%, no sharp cut-off; inactive means mostly above about 10%;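 further: 100% = mean of DMSO negative control wells on the same plate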); conditions: P. berghei liver stage in HepG2, luciferase luminescence, concentration not given here; parasite load remaining: stronger effect = lower value; viability: measured here: HepG2 viability without parasites
# [7] = sensitizers of A549 cells to miR-34 induction, primary screen, imaging, A549 dox-inducible miR-34, nuclei and caspase counts (AID 1347080;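 active means compounds whose cell count with miR-34 switched on is under 0.7 times the count with it off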); conditions: A549 miR-34 inducible, Hoechst nuclei count, 48 h
# [8] = antimalarial activity against Dd2 strain (AID 2302;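 active means growth inhibition above 50% at the single 2 µM test dose, taken to imply half-maximal potency below 2 µM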;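 further: 0% = DMSO untreated growth and 100% = chloroquine plus artemisinin killed control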); conditions: P. falciparum Dd2 in RBCs, LDH growth readout, 72 h; at 2 µM; stronger effect = higher value
# [9] = HepG2 cytotoxicity, primary screen, cytotoxicity control for P. falciparum antimalarial project, cell-based, ATP luminescence (AID 2303;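 active means inhibition above 50%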;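 further: 0% = DMSO wells and 100% = digitonin-killed cells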); conditions: HepG2 viability, 24-48 h, at 10 µM, stronger effect = higher value
# [10] = molecular target: L-lactate dehydrogenase (Plasmodium falciparum (isolate CDC / Honduras)) (UniProt Q27743); test: PfLDH activity inhibition – cell lysate, 3D7 strain, counter-screen for P. falciparum growth inhibition project (AID 2304);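 further: 0% = vehicle and 100% = reference inhibitor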; conditions: P. falciparum 3D7 crude extract, LDH APAD/NBT absorbance; at 2 µM; stronger effect = higher value
# [11] = molecular target: Calcium-dependent protein kinase 1 (Plasmodium falciparum (isolate 3D7)) (UniProt P62344); test: PfCDPK1 kinase inhibitors, biochemical, TCAMS library (AID 1159585; cut-off not given, nearly all actives have IC50 up to about 0.98 µM;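 further: inhibitors leave more ATP so luminescence rises with inhibition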); conditions: recombinant PfCDPK1, Kinase-Glo ATP depletion luminescence
# [12] = molecular target: Plasmodium falciparum protein kinase 6 (PK6, PF3D7_1337100) (UniProt Q8IDW1); test: PfPK6 kinase inhibitors, biochemical, TCAMS library (AID 1159586); conditions: recombinant PfPK6, Kinase-Glo ATP depletion luminescence
# [13] = molecular target: Protein kinase 7 (PK7), Plasmodium falciparum 3D7 (PF3D7_0213400) (UniProt Q7YTF7); test: inhibition of Plasmodium PK7 catalytic activity – biochemical, TCAMS antimalarial set, Kinase-Glo luminescence (AID 1159587); conditions: recombinant PfPK7, Kinase-Glo ATP depletion luminescence
# [14] = molecular target: Calcium-dependent protein kinase 4 (Plasmodium falciparum (isolate 3D7)) (UniProt Q8IBS5); test: PfCDPK4 kinase inhibitors, biochemical, TCAMS library (AID 1159588; cut-off not given, nearly all actives have IC50 up to about 0.91 µM); conditions: recombinant PfCDPK4, Kinase-Glo ATP depletion luminescence
# [15] = polyglutamine-triggered caspase-3 activation inhibitors, cell-based (AID 1583); conditions: polyglutamine-induced caspase-3 activation, cell assay; stronger effect = higher value;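 tested at 10 µM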
# [16] = suppressors of polyQ aggregation in yeast, 75Q-TubU reporter (AID 1593); conditions: Yeast 75Q polyglutamine aggregation reporter
# [17] = rescue of polyQ-huntingtin neuronal dysfunction in worms, whole organism, C. elegans mechanosensory neurons, N-terminal huntingtin (AID 1599); conditions: touch response, stronger effect = higher value
# [18] = inhibitors of mitochondrial cytochrome c release, biochemical, purified mitochondria (AID 1603); conditions: stronger effect = lower value;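 further: mouse liver mitochondria challenged with calcium chloride; signal normalized to the plate average as 100%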
# [19] = inhibitors of polyQ protein aggregation (AID 1604); conditions: polyglutamine-induced protein aggregation inhibition assay; stronger effect = higher value; tested at 2.5 µM
# [20] = enhancers of glutamate uptake in motor neurons, MN-1 cell line (AID 1612); conditions: MN-1 motor neuron cells, stronger effect = higher value;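 further: tested at 1 µM final; 0% = mean of DMSO vehicle wells on each plate; positive means more glutamate uptake than control and negative means less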
# [21] = reducers of polyQ inclusions in PC12 cells, cell-based, NGF-treated PC12, GFPQ80 (AID 1614); conditions: PC12 NGF-treated GFP-polyQ80 inclusion reduction;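 further: lower means fewer inclusions and 0 means no inclusions at all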
# [22] = suppressors of polyglutamine aggregation in yeast, 75Q-TubH (AID 1616); conditions: S. cerevisiae 75Q-TubH polyglutamine aggregation suppression; stronger effect = higher value
# [23] = inhibition of 3D7 malaria parasite growth – strain 3D7 (AID 2306);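 further: 0% = DMSO wells and 100% = chloroquine plus artemisinin control wells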; conditions: P. falciparum 3D7 erythrocytic growth, LDH absorbance, 72 h; at 2 µM; stronger effect = higher value
# [24] = measured here: relative caspase fold change +Dox/-Dox
# [25] = measured here: total cells with miR-34 induction, stronger effect = lower value
# [26] = measured here: total cells without miR-34 induction
# Chain of Calcium-dependent protein kinase 4 (Plasmodium falciparum (isolate 3D7)) (Q8IBS5 whole entry, looked up): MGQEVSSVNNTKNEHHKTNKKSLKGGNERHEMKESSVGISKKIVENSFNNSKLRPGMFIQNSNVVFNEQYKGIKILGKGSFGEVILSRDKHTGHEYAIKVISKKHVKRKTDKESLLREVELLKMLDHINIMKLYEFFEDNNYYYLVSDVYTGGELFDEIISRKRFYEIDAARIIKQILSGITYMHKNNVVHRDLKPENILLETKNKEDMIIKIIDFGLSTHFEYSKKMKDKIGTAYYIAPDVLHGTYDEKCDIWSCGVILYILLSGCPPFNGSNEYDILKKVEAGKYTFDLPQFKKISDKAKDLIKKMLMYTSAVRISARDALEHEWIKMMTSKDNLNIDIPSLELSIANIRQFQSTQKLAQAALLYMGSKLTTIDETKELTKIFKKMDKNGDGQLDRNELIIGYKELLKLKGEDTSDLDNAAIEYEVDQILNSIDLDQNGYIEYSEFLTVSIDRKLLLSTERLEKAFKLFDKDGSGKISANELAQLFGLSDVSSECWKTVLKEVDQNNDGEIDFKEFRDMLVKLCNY
# Chain of 6-phosphogluconate dehydrogenase, decarboxylating (Homo sapiens) (P52209 whole entry, looked up): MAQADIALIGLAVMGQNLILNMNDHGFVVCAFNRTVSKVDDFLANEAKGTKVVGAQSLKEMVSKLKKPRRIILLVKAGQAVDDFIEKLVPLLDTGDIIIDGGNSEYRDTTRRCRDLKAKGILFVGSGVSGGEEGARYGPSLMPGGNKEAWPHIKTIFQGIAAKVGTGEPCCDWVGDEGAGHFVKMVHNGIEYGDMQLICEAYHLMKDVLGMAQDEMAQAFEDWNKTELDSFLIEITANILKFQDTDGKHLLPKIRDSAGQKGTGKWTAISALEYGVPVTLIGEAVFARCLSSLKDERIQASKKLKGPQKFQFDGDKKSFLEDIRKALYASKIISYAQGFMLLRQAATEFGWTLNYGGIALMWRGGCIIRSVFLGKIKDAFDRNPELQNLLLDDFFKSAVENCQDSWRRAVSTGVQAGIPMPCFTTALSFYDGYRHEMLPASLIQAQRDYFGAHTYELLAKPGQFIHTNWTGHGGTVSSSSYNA
# Chain of ATP-dependent translocase ABCB1 (Homo sapiens) (P08183 whole entry, looked up): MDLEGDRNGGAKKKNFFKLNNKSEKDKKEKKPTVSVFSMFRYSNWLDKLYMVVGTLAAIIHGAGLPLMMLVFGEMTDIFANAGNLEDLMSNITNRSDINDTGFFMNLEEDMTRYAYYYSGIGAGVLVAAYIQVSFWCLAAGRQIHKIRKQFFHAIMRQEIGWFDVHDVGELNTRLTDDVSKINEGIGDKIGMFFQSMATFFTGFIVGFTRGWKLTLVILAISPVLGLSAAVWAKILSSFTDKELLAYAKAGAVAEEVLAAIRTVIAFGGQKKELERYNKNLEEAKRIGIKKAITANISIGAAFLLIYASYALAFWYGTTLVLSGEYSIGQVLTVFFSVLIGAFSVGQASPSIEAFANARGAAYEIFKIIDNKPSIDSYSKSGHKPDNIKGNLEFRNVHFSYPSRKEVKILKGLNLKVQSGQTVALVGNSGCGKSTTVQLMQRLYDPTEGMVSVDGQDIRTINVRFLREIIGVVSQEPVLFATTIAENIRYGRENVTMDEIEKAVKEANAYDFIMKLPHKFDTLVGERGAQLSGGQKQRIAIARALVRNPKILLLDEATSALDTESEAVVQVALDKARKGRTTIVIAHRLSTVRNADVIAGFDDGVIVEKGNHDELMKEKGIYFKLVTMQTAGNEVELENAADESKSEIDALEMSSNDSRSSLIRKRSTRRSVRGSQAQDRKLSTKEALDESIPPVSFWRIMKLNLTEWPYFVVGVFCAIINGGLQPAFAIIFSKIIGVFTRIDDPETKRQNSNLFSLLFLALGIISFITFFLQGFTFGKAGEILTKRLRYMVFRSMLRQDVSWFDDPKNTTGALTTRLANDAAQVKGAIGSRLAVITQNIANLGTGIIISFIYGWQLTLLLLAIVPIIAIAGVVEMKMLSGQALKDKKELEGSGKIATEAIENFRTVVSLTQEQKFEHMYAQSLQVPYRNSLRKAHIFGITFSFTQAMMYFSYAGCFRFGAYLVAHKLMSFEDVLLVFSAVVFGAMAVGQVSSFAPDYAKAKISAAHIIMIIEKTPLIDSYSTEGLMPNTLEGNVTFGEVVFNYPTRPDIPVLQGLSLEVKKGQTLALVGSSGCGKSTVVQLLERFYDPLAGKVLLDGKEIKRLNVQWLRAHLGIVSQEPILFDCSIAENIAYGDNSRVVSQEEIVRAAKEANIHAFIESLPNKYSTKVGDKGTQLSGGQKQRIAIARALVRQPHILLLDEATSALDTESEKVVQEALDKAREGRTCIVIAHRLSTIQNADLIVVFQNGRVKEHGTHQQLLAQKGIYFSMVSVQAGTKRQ
# Chain of Plasmodium falciparum protein kinase 6 (PK6, PF3D7_1337100) (Q8IDW1 1-305): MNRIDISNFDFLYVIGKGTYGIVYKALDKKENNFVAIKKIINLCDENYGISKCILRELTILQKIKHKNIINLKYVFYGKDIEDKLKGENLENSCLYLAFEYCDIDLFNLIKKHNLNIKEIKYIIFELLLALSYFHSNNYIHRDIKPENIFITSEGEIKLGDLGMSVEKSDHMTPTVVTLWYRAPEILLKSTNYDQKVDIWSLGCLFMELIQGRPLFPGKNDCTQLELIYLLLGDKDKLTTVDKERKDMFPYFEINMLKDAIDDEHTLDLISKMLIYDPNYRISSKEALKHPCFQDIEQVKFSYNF
# Chain of Calcium-dependent protein kinase 1 (Plasmodium falciparum (isolate 3D7)) (P62344 whole entry, looked up): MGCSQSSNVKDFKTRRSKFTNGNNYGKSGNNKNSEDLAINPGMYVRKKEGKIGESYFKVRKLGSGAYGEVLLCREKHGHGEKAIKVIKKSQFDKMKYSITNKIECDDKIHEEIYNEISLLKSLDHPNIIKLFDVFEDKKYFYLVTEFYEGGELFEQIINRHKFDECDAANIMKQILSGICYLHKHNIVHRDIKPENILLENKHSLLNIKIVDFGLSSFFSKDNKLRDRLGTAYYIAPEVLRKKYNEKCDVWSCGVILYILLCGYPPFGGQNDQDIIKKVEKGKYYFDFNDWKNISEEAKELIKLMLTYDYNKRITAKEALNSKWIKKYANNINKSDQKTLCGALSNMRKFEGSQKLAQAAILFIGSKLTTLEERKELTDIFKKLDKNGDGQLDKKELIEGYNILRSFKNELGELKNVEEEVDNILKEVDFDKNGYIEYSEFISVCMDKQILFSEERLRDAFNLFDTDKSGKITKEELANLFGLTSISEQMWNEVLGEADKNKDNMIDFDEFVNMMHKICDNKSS
# Chain of Protein kinase 7 (PK7), Plasmodium falciparum 3D7 (PF3D7_0213400) (Q7YTF7 1-343): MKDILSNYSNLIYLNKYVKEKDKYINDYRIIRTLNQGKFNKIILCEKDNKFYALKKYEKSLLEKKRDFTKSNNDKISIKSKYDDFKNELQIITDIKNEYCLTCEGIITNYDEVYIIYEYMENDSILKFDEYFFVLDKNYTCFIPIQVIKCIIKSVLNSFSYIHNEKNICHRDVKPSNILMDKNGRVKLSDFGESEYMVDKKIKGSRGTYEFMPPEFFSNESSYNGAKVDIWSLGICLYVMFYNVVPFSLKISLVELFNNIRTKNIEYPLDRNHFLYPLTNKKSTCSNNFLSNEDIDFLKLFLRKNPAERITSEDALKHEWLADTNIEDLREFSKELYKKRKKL
# Chain of L-lactate dehydrogenase (Plasmodium falciparum (isolate CDC / Honduras)) (Q27743 whole entry, looked up): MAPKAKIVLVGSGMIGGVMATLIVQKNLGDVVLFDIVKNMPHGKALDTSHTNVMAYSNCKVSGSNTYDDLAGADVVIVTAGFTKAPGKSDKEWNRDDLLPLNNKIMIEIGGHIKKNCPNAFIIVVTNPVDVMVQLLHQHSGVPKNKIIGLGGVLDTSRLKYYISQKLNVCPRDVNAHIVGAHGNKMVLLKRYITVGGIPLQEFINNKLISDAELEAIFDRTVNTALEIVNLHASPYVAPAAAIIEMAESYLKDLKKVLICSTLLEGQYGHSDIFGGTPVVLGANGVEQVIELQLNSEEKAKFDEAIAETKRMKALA
# Chain of Mitogen-activated protein kinase 7 (Homo sapiens) (Q13164 whole entry, looked up, the tested form may be a part): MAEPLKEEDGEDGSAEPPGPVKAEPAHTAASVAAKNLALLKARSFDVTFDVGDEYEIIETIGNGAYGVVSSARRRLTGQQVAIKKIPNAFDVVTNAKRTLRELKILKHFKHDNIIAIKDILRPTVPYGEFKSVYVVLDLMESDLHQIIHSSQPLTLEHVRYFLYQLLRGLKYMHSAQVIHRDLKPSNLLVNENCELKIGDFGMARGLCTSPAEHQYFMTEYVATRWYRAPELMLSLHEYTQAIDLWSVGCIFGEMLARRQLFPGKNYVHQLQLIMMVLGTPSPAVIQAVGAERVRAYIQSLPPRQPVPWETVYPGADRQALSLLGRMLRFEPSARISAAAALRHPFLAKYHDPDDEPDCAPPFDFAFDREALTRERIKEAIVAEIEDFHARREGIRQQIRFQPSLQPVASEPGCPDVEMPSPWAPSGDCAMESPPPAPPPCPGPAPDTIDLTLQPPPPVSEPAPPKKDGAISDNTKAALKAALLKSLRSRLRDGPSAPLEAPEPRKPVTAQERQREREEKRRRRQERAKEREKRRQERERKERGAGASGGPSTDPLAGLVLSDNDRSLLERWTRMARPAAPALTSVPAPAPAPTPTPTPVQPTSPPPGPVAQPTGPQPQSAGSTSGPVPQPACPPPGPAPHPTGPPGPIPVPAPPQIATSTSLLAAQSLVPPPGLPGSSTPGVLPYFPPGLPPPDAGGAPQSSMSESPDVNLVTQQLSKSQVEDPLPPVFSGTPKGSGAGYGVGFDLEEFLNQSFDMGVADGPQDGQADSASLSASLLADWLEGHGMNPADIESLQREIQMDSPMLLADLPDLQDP
smiles,measurement,setting,value
C[C@@H]1[C@H](O)[C@@H](C)/C=C/C=C/CC/C=C/C=C/C=C/C=C/C(O[C@H]2O[C@H](C)[C@@H](O)[C@H](N)[C@@H]2O)CC2O[C@](O)(CC(O)C(O)CCC(O)CC(O)CC(O)CC(=O)O[C@H]1C)CC(O)C2C(=O)O (stereo not given in full),inhibition,[1],8.65% (inactive)
same,remaining NAD,[2],10 nM (inactive)
same,luciferase signal,[3],56 AU (inactive)
C[C@H]1O[C@@H](O[C@H]2[C@@H](O)C[C@H](O[C@H]3[C@@H](O)C[C@H](O[C@H]4CC[C@@]5(C)[C@H](CC[C@@H]6[C@@H]5CC[C@]5(C)[C@@H](C7=CC(=O)OC7)[C@@H](O)C[C@]65O)C4)O[C@@H]3C)O[C@@H]2C)C[C@H](O)[C@@H]1O,inhibition,[1],-2.27% (inactive)
same,luciferase signal,[3],16 AU (inactive)
CC(=O)[O-].CC(=O)[O-].[Cd+2],inhibition,[1],6.37% (inactive)
same,luciferase signal,[3],740 AU (inactive)
CN1Cc2c(ccc3c2OCO3)[C@@H]2[C@H]1c1cc3c(cc1C[C@@H]2O)OCO3,fluorescence slope change,[4],54.5% (active)
same,survival,[5],0.417 (inactive)
same,parasite load remaining,[6],92.6% (inactive)
same,viability,[6],77.6%
same,inhibition,[1],7.55% (inactive)
COP(=S)(OC)SCn1nnc2ccccc2c1=O,inhibition,[1],1.29% (inactive)
same,luciferase signal,[3],64 AU (inactive)
CC1(C)C(=O)C=C[C@]2(C)[C@H]3CC[C@@]4(C)[C@H](c5ccoc5)OC(=O)[C@H]5O[C@]54[C@]3(C)[C@H](O)C[C@@H]12,inhibition,[1],3.18% (inactive)
same,luciferase signal,[3],16 AU (inactive)
COC[C@]12CN(C=O)C3[C@@H]4C(OC)C1[C@]3(C1CC3(O)C(OC)C(O)C4(OC(C)=O)C1C3OC(=O)c1ccccc1)[C@@H](OC)C[C@H]2O (stereo not given in full),inhibition,[1],-2.18% (inactive)
same,luciferase signal,[3],148 AU (inactive)
COc1ccc(CC2c3cc(OC)c(OC)cc3CCN2C)cc1OC (stereo not given),fluorescence slope change,[4],206% (active)
same,survival,[5],6.67 (inactive)
same,parasite load remaining,[6],122% (inactive) and 66.2% (inactive)
same,viability,[6],98.7% and 71.4%
same,inhibition,[1],-3.74% (inactive)
same,fold change,[7]; stronger effect = lower value,0.878 (inactive)
same,fold change,[7]; [24],1.5
same,cell count,[7]; [25],9520
same,cell count,[7]; [26],10800
C[C@@H](CO)NC(=O)[C@@H]1C=C2c3cccc4[nH]cc(c34)C[C@H]2N(C)C1,inhibition,[1],-3.88% (inactive)
same,remaining NAD,[2],10 nM (inactive)
same,luciferase signal,[3],20 AU (inactive)
C=CC12CCN(CC1)C(C(O)c1ccnc3ccc(OC)cc13)C2 (stereo not given),growth inhibition,[8],72% (active)
same,inhibition,[9],-6% (inactive)
same,inhibition,[10],-9% (inactive)
same,outcome,[11],inactive
same,outcome,[12],inactive
same,outcome,[13],inactive
same,outcome,[14],inactive
O=C(O)CNCP(=O)(O)O,inhibition,[1],3.86% (inactive)
same,luciferase signal,[3],40 AU (inactive)
CC(C)CC(NC(=O)C(Cc1ccccc1)NC(=O)CNC(=O)CNC(=O)C(N)Cc1ccc(O)cc1)C(=O)O (stereo not given),inhibition,[15],-1.79%
same,score,[16],1.42
same,rescue above control,[17],3.43
same,cytochrome c release ratio,[18],0.97
same,inhibition of aggregation,[19],27.9%
same,glutamate uptake change,[20],12.5%
same,inclusion score,[21],2
same,aggregation suppression score,[22],1.27
same,inhibition,[1],11% (inactive)
C[C@H]1CC[C@]2(NC1)O[C@H]1C[C@H]3[C@@H]4CC[C@H]5C[C@@H](O)CC[C@]5(C)[C@H]4CC[C@]3(C)[C@H]1[C@@H]2C,fluorescence slope change,[4],83.2% (active)
same,parasite load remaining,[6],75.2% (inactive)
same,viability,[6],101%
same,inhibition,[1],-31.5% (inactive)
same,fold change,"[7]; stronger effect = lower value, cell number ratio, induced over uninduced",0.873 (inactive)
same,fold change,[7]; [24],1.03
same,cell count,[7]; [25],9790
same,cell count,[7]; [26],11200
same,luciferase signal,[3],104 AU (inactive)
COc1nc(N)ncc1C(=O)NC1CN2CCC1CC2 (stereo not given),growth inhibition,[8],0% (inactive)
same,inhibition,[9],26% (inactive)
same,inhibition,[10],-1% (inactive)
same,growth inhibition,[23],92% (active)
same,outcome,[11],inactive
same,outcome,[12],inactive
same,outcome,[13],inactive
same,outcome,[14],inactive
O=C1CCCC2C3CC(CN12)C1CCCCN1C3 (stereo not given),inhibition,[1],-2.75% (inactive)
same,luciferase signal,[3],60 AU (inactive)
COc1cc2nc(N(C)C3CCN(Cc4ccccc4)CC3)nc(N)c2cc1OC,growth inhibition,[8],93% (active)
same,inhibition,[9],19% (inactive)
same,inhibition,[10],1% (inactive)
same,growth inhibition,[23],99% (active)
same,outcome,[11],inactive
same,outcome,[12],inactive
same,outcome,[13],inactive
same,outcome,[14],inactive
CNC(=O)c1ccc2[nH]cc(C3CCN(CC4CCC(NC(=O)/C=C/c5ccccc5Cl)CC4)CC3)c2c1 (stereo not given),growth inhibition,[8],19% (inactive)
same,inhibition,[9],12% (inactive)
same,inhibition,[10],3% (inactive)
same,growth inhibition,[23],100% (active)
same,outcome,[11],inactive
same,outcome,[12],inactive
same,outcome,[13],inactive
same,outcome,[14],inactive
CC1CC(Cl)CCC1C(=O)OC(C)(C)C (stereo not given),inhibition,[1],-3.82% (inactive)
same,luciferase signal,[3],40 AU (inactive)
